Measured values from PubChem BioAssay AID624305 (National Center for Advancing Translational Sciences (NCATS), 2012).
Inconclusive results are not listed. Calls of active or inactive are those of the source. Calls follow the shape of the dose curve; as a rule, active = well fitted activation curve with a large enough effect; inconclusive = small, poorly fitted or top-dose-only effect; inactive = no such curve, though single readings can be large or run the other way.

assay: qHTS assay for re-activators of p53 using a Luc reporter: Hit Validation; conditions: p53-responsive luciferase reporter cells, luminescence, H1299 line expressing heat-sensitive Ala138Val p53; series mostly up to 46.1 µM; also: nearly all actives have a fitted effect of over 75% in size; as to activation: 0% is about no effect
How it was run: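 H1299 (p53-null) cells stably carrying p53-A138V and a BP100-luciferase reporter, 1000 cells/well, treated 24 h at 37 deg C. Compounds at several concentrations, 1:5 dilution; nocodazole control; luminescence read after 10 min with detection reagent.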
Potency is read from the fitted curve at half-maximal effect.

Compound | Potency | activation
O=C(CCc1nc(-c2ccccc2F)no1)NC1CCCCCC1 | inactive | –
Cc1ncsc1C(=O)Nc1nc2c(s1)CCCC2 | 1.84 µM (active) | –
N#C/C(=C/c1cccnc1)c1ccccc1 | inactive | –
Cc1cc(C(=O)Cn2nnc3ccccc3c2=O)c(C)n1Cc1cccs1 | 0.259 µM (active) | –
COc1ccc(C2SCCN2C(=S)Nc2ccc(Cl)cc2)cc1 (stereo not drawn) | inactive | –
c1ccc(-c2nnc(-c3ccccn3)nc2NC2CCCCC2)cc1 | 18.4 µM (active) | –
CCOc1ccc(N2C(=O)c3ccccc3NC2(C)CC)cc1 (stereo not drawn) | 9.2 µM (active) | –
CCCCc1ccc(NC(=S)Nc2ccc(Nc3ccc(OC)cc3)cc2)cc1 | inactive | –
Cc1ccc(NC(=O)/C(Cl)=C/c2ccccc2)cc1C | 2.06 µM (active) | –
C/C(=N\NC(=O)c1cccc(Br)c1)c1ccccn1 | 9.2 µM (active) | –
CSCCC(NC(=O)c1ccc(Cl)cc1Cl)C(=O)N1CC(C)OC(C)C1 (stereo not drawn) | inactive | –
COc1ccc(C(=O)Nc2nnc(C(F)(F)F)s2)cc1 | 10.3 µM (active) | –
Cn1ncc([N+](=O)[O-])c1C(=O)Nc1ccc(C2CCCCC2)cc1 | inactive | –
CC(=O)N1CCC(C(=O)Nc2ccc(S(=O)(=O)NCCc3ccccc3)cc2)CC1 | inactive | –
Cc1ccc(S(=O)(=O)c2cn(CC(=O)Nc3ccccc3)c3ccc(F)cc3c2=O)cc1 | inactive | –
CCOc1ccc2c(c1)C(=NNC(=O)c1ccncc1)c1cc(OCC)ccc1-2 | inactive | –
COc1ccc(C(C#N)N2N=C(c3ccccc3)CC2c2ccccc2)cc1OC (stereo not drawn) | inactive | –
Clc1ccc(OCc2nc(-c3ccncc3)no2)c(Cl)c1 | 8.2 µM (active) | –
Cc1ccc(C(=O)Nc2ccn(C)n2)cc1 | 8.2 µM (active) | –

Compound | Potency | activation
COc1ccc(N=C(N)SCc2ccccn2)cc1 | inactive | –
CCn1c(=N)n(CCOc2ccc(OC)cc2)c2ccccc21 | inactive | –
Brc1ccc(-c2nc3ccccc3s2)s1 | 3.26 µM (active) | –
Cc1sc(NC(=O)c2ccc(Cl)s2)c(C(N)=O)c1C | 4.11 µM (active) | –
Cc1ccc(C)c(OCC(O)CN2C(C)CCCC2C)c1 (stereo not drawn) | inactive | –
c1ccc2oc(C3=NNC(=NC4CC4)SC3)cc2c1 | 0.366 µM (active) | –
OCCNc1nc(NCc2ccccc2)c2ccccc2n1 | – | -3.8% [at 9.22 µM] (inactive)
Cc1ccc(NC(=O)c2ccc(OC(=O)COc3ccc(Cl)c(C)c3)cc2)cc1 | 9.2 µM (active) | –
Cc1cccc(C)c1NC(=O)CC(NCc1ccco1)C(=O)O (stereo not drawn) | – | -13.7% [at 9.22 µM] (inactive)
Cc1cccc(NC(=O)/C=C/c2ccc(Cl)cc2)n1 | 2.31 µM (active) | –
CC(=O)c1ccc(Nc2ncnc3c2oc2ccccc23)cc1 | 1.64 µM (active) | –
Cc1cccc(C)c1Nc1c(-c2ccccn2)nc2ccccn12 | inactive | –
O=C(/C=C/Nc1ccccc1C(=O)O)c1cccs1 | inactive | –
CCN1CCc2c(sc(NC(=O)c3ccc(S(=O)(=O)N4CCCC4)cc3)c2C(=O)NC)C1 | inactive | –
O=C(NN=C1CCCCCC1)c1cccs1 | – | 12.5% [at 9.22 µM] (inactive)
Cc1ccc(OC(=O)c2cccc(S(=O)(=O)N3CCCC3)c2)c(-n2nc3ccccc3n2)c1 | 3.66 µM (active) | –
Cc1ccc(C)n1-c1sc2c(c1C(=O)O)CCCC2 | inactive | –
O=C(Nc1nc2c(s1)CCCC2)C1COc2ccccc2O1 (stereo not drawn) | 0.231 µM (active) | –
COc1ccc(N(C(=O)Nc2ccc(Cl)cc2)C2=NCCC2)cc1 | inactive | –
